Each structure is given as a SMILES string. Potency and affinity values are given separately. A number with no mark means an inactive call.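 Rule for the calls: active = enzyme inhibitor confirmed by dose series, half-maximal inhibitory concentration at most 40 µM; inactive = the rest.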

The values below come from PubChem BioAssay AID1028 (SRMLSC, 2008).

This assay has as its target diphosphomevalonate decarboxylase (Streptococcus pneumoniae D39) (UniProt Q9FD53). Description: S. pneumoniae DPM-DC inhibition retest, confirmation, biochemical, cuvette format, coupled NADH fluorescence (AID 1028). The conditions noted are these: purified DPM-DC, rate, at 50 µM, hits give high values.
The inhibition is the change of the read-out against control, counted positive when it falls. In the case of `Fc1cccc(-c2nc3ccccc3o2)c1`, the inhibition was 4.51%. `COc1ccc2oc(-c3ccc([N+](=O)[O-])cc3)nc2c1`: the inhibition is 1.63%. Next, `COc1ccc2nc(-c3cc(OC)c(OC)c(OC)c3)oc2c1`: 3.99%; `Cc1ccc(C)c(-c2nc3cccc(N)c3o2)c1`: -0.39%; `Cc1ccccc1-c1nc2ccccc2o1`: 1.75%. Next, `Cc1ccccc1-c1nc2cccc(N)c2o1`: -2.22%; `c1ccc(-c2nc3ccccc3o2)cc1`: 2.96%.

Regarding `Nc1ccc2oc(-c3ccc(F)cc3)nc2c1`, the inhibition was 13.4%. Consider `Cc1ccc(C)c(-c2nc3ccccc3o2)c1`, for which the inhibition is -0.27%. Consider `COc1ccccc1-c1nc2ccccc2o1`, for which the inhibition is 6.39%. The figure for `Nc1ccc2oc(-c3cccc(F)c3)nc2c1` is 10.4%; for `Cc1ccc(C)c(-c2nc3cc([N+](=O)[O-])ccc3o2)c1` it is 1.75%. Take `Cc1cccc(-c2nc3ccccc3o2)c1`: the inhibition was 5.31%. `Cc1ccc(-c2nc3ccccc3o2)cc1`: the inhibition is 7.2%.

For `O=C(NC1CC1)c1ccccc1-n1sc2ccccc2c1=O`, the inhibition is 8%. The figure for `O=C(c1ccccc1-n1sc2ccccc2c1=O)N1CCCC1` is 16.1%; for `CCN(CC)C(=O)c1ccccc1-n1sc2ccccc2c1=O` it is 14.9%; for `Cc1ccc(-c2nc3ccccc3o2)cc1F` it is 9.15%. Next, `COc1ccc2nc(-c3cc(C)ccc3C)oc2c1`: 1.13%; `COc1ccc2oc(-c3ccc(N)cc3)nc2c1`: 7.74%. The figure for `Nc1ccc2oc(-c3cccc(Cl)c3)nc2c1` is 8.07%; for `COc1ccc2oc(-c3ccc(C)cc3)nc2c1` it is -3.06%.

As for `CCCN(CCC)C(=O)c1ccccc1-n1sc2ccccc2c1=O`, the inhibition was 14.3%. Next, `COc1ccc2oc(-c3cccc(C)c3)nc2c1`: 2.37%.
